Measurements reported in PubChem BioAssay (EPA / NIEHS).
“And” between values parts separate entries of the source, which are not always exact repeats. Equal entries are not always repeated. Some compounds were tested as several samples or in several runs, with calls that do not always agree. The source made the active and inactive calls. The calls were made as follows: active = hit-call score of the fitted dose curve at least 0.9, where 1 is the maximum; inactive = score below 0.9.

Test: ATG_Ets_CIS: Attagene CIS-FACTORIAL HepG2 Assay for human Erythroblast Transformation Specific (ETS) (AID 2282941)
Conditions: HepG2 ETS cis-reporter transcription, actives raise or lower the signal
Experimental: ATG_CIS is a cell-based, multiplexed-readout assay that uses HepG2, a human liver cell line, with measurements taken at 24 hours after chemical dosing in a 24-well plate.ATG_Ets_CIS is one of 52 assay component(s) measured or calculated from the ATG_CIS assay. It is designed to make measurements of mRNA induction, a form of inducible reporter, as detected with fluorescence intensity signals by Reverse transcription polymerase chain reaction (RT-PCR) and Capillary electrophoresis technology.Data from the assay component ATG_Ets_CIS was analyzed into 1 assay endpoint. This assay endpoint, ATG_Ets_CIS, was analyzed with bidirectional fitting relative to DMSO as the negative control and baseline of activity. Using a type of inducible reporter, measures of mRNA for gain or loss-of-signal activity can be used to understand the reporter gene at the transcription factor-level as they relate to the gene ETS1. Furthermore, this assay endpoint can be referred to as a primary readout, because this assay has produced multiple assay endpoints where this one serves a reporter gene function. To generalize the intended target to other relatable targets, this assay endpoint is annotated to the dna binding intended target family, where the subfamily is winged helix-turn-helix.
Human liver HepG2 cells are transiently transfected with multiple reporter transcription units (MRTUs) in 6-well plates using FuGene 6 reagent (Roche; 3 ml FuGene/1 mg DNA). The MRTU constructs are regulated by a cis-regulating element (promoter). […] A major difference between the CIS and TRANS system is that in CIS activities of endogenous TFs are measured, whereas the TRANS assay evaluates changes in activities of exogenous, chimeric NR-Gal4 proteins. […] At the end of 24 hour incubation, total RNA was isolated using TriZol reagent (Invitrogen). The isolated RNA is then reverse-transcribed using oligo(dT) primer and Mo-MLV reverse transcriptase (Invitrogen) with DNAse I (Ambion) treatment for 30 min. The one-tenth of the produced cDNA was amplified by PCR using Taq DNA polymerase (Invitrogen) and two reporter sequence-specific primers. The PCR products were fluorescently labeled by primer extension with 6-arboxyfluorescein (6-FAM) 5'-labeled reporter sequence-specific primer (2 min at 95 C, 20 s at 68 C and 10 min at 72 C) and these products were digested with 5U of HpaI (New England Biolabs) for 2h at 37 C. The fragments were purified using Qiaquick PCR columns (Qiagen), analyzed on an ABI 3130xL genetic analyzer (Applied Biosystems) with peak positions identified by using a set of X-rhodamine (ROX)-labeled MapMarker1000 molecular weight standards (BioVentures). The raw capillary electrophoresis data was processed using Attagraph software (Attagene).

Row | Structure (SMILES) | outcome | AC50
1 | CNC(=O)CSP(=S)(OC)OC | inactive | –
2 | CC[C@H](C)[C@H]1O[C@]2(C=C[C@@H]1C)C[C@@H]1C[C@@H](C/C=C(\C)[C@@H](O[C@H]3C[C@H](OC)[C@@H](O[C@H]4C[C@H](OC)[C@@H](O)[C@H](C)O4)[C@H](C)O3)[C@@H](C)/C=C/C=C3\CO[C@@H]4[C@H](O)C(C)=C[C@@H](C(=O)O1)[C@]34O)O2 (tested in a mixture with another compound) | inactive | –
3 | Oc1cc(Cl)ccc1Oc1ccc(Cl)cc1Cl | inactive | 7.09 µM (active) and 17.9 µM (active) and 5.97 µM (active)
4 | O=C(NC(=O)c1c(F)cccc1F)Nc1ccc(OC(F)(F)C(F)OC(F)(F)F)c(Cl)c1 (stereo not given) | inactive | –
5 | CCCN(CCOc1c(Cl)cc(Cl)cc1Cl)C(=O)n1ccnc1 | inactive | –
6 | Oc1ccc(Cl)cc1Cc1ccccc1 | inactive | 16.3 µM (active)
7 | Clc1ccccc1-c1nnc(-c2ccccc2Cl)nn1 | inactive | –
8 | O=S1OCC2C(CO1)C1(Cl)C(Cl)=C(Cl)C2(Cl)C1(Cl)Cl (stereo not given) | inactive | –
9 | CC(C)N(C(=O)COc1nnc(C(F)(F)F)s1)c1ccc(F)cc1 | – | 15.6 µM (active)
10 | N#CN | inactive | –
11 | O=C(Nc1ccccc1)Nc1cnns1 | inactive | –
12 | COc1cc(OC)nc(NC(=O)NS(=O)(=O)c2cc(NC=O)ccc2C(=O)N(C)C)n1 | inactive | –
13 | O=C1c2ccccc2C(=O)N1SC(Cl)(Cl)Cl | inactive | –
14 | CNC(=O)/C=C(\C)OP(=O)(OC)OC | inactive | –
15 | CC(C)(C)C(O)C(Oc1ccc(Cl)cc1)n1cncn1 (stereo not given) | inactive | –
16 | COC(=O)c1ccccc1S(=O)(=O)NC(=O)N(C)c1nc(C)nc(OC)n1 | inactive | –
17 | CCC(C)(C)C(=O)OC1=C(c2ccc(Cl)cc2Cl)C(=O)OC12CCCCC2 | – | 1.69 µM (active)
18 | COP(=S)(OC)Oc1ccc([N+](=O)[O-])cc1 | inactive | –

Row | Structure (SMILES) | outcome | AC50
19 | CCOC1Oc2ccc(OS(C)(=O)=O)cc2C1(C)C (stereo not given) | inactive | –
20 | O=C(O)C(F)(F)C(F)(F)C(F)(F)C(F)(F)C(F)(F)C(F)(F)C(F)(F)F | inactive | –
21 | N#Cc1c(Cl)c(Cl)c(Cl)c(C#N)c1Cl | inactive | –
22 | O=S(=O)(O)C(F)(F)C(F)(F)C(F)(F)C(F)(F)C(F)(F)C(F)(F)C(F)(F)C(F)(F)F | inactive | 56.1 µM (active) and 233 µM (active)
23 | CC1(C)C(C=C(Cl)Cl)C1C(=O)OC(C#N)c1ccc(F)c(Oc2ccccc2)c1 (stereo not given) | inactive | –
24 | CCOc1nc(NC)nc(NC(=O)NS(=O)(=O)c2ccccc2C(=O)OC)n1 | inactive | –
25 | O=[N+]([O-])c1c(Cl)c(Cl)c(Cl)c(Cl)c1Cl | inactive | –
26 | CCS(=O)(=O)c1cccnc1S(=O)(=O)NC(=O)Nc1nc(OC)cc(OC)n1 | inactive | –
27 | CCN(CC)C(=O)SCc1ccc(Cl)cc1 | inactive | –
28 | CCOCN(C(=O)CCl)c1c(C)cccc1CC | inactive | –
29 | ClC1C(Cl)C(Cl)C(Cl)C(Cl)C1Cl (stereo not given) | inactive | 8.89 µM (active)
30 | CCC(C)(NC(=O)c1cc(Cl)c(C)c(Cl)c1)C(=O)CCl (stereo not given) | inactive | –
31 | O=C(O)CCCOc1ccc(Cl)cc1Cl | inactive | –
32 | OCCOc1ccccc1 | inactive | –
33 | CNC(=O)Oc1ccccc1OC(C)C | inactive | –
34 | CC1(c2ccc(Oc3ccccc3)cc2)OC(=O)N(Nc2ccccc2)C1=O (stereo not given) | inactive | –
35 | COC(=O)c1ccccc1S(=O)(=O)NC(=O)Nc1nc(C)nc(OC)n1 | inactive | –
36 | CCCN(CCC)c1c([N+](=O)[O-])cc(C(F)(F)F)cc1[N+](=O)[O-] | inactive | –
